# Shown is part of a subset that was picked to be rich in hits.
# Integrin act MD: qHTS for Activators of Integrin-Mediated Alleviation for Muscular Dystrophy | alpha7betagal myoblasts, beta-gal FDG fluorescence, 48 h | Potency, µM (top dose mostly 38.3 µM), for inactives: top-dose activation, usual class: activators | 350,000 tested, 0.064% active;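 note: potency is the fitted concentration of half-maximal effect; 100% = response of the positive control SU9516; nearly all actives have a fitted effect of over 60% in size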
#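 Alpha7betagal+/- myoblasts (passage 13) were plated 16-24 hr, then exposed to compounds (1:260 dilution of DMSO stock) for 48 hours at 37C. After MPER lysis, β-galactosidase reporter activity was read as FDG fluorescence (ex 480/em 540) after 30 minutes.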
# N370S GC: qHTS Assay for Inhibitors and Activators of N370S glucocerebrosidase as a Potential Chaperone Treatment of Gaucher Disease. Lysosomal acid glucosylceramidase (Homo sapiens), P04062. N370S GC spleen homogenate, 4MU-glucoside fluorescence. Potency, µM (highest dose often 59.4 µM), without a hit: at the top dose activity change, negative = inhibition, most hits filed as inhibitors. 330,000 tested, 0.092% active;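 note: potency is the fitted concentration of half-maximal effect; 0% = full enzyme activity and -100% = no enzyme basal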
# Anesthetic bind: qHTS Assay for Identification of Novel General Anesthetics; AID 485281, 2010; 350,000 tested, 0.074% active; Potency, µM (doses to about 77.5 µM), for inactives: top-dose activity change, negative = displacement, usual class: inhibitors; Ferritin light chain (Equus caballus), P02791; apoferritin/1-aminoanthracene competitive binding, fluorescence; note: potency is the fitted concentration of half-maximal effect; % is set by controls: 0 for no effect and ±100 for the full control effect; nearly all actives have a fitted effect of over 20% in size
# Target sequence (P02791 2-175 limits assumed): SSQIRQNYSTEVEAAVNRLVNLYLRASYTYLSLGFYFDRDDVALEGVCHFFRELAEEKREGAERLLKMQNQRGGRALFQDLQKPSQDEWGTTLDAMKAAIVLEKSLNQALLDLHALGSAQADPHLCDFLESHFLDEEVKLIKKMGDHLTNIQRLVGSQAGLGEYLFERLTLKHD
#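 In PBS, apoferritin at 10 uM is loaded with 1-AMA from a 50% saturated solution. After 10 min of compound exposure at ambient temperature, reduced 535 nm fluorescence indicates probe displacement.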
# GRP78 ERSR act: qHTS for Inducers of the Endoplasmic Reticulum Stress Response (ERSR) in Human Glioma: qHTS; U87-MG GRP78 promoter luciferase reporter, 16 h; Potency, µM, for the others: top-dose activation, actives largely listed as activators; 420,000 tested, 0.02% active; AID 602332, 2012; note: potency is the fitted concentration of half-maximal effect; series mostly up to about 76 µM; % of control where 0% means no effect; nearly all actives have a fitted effect of over 35% in size
#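 Stably transfected U87-MG glioma cells carrying a GRP78-based luciferase sensor; 16 h compound incubation. Luminescence end-point read 10 min after Bright-Glo addition at room temperature.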
# CBFb RUNX1 block: qHTS Assay for Compounds Blocking the Interaction Between CBF-beta and RUNX1 for the Treatment of Acute Myeloid Leukemia; Runt-related transcription factor 1 (Homo sapiens) + Core-binding factor subunit beta …; AlphaScreen CBFb-His/RUNX1-biotin binding, biochemical; Potency, µM (highest dose often 59.8 µM), for the others: at the highest dose activity, negative = inhibition, hits mostly inhibitors; 230,000 tested, under 10 active; note: % of control where 0% means no effect
#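 Interaction loss through any mechanism counts as activity. Pre-formed complex of His-CBF-beta and biotin-RUNX1 (30 nM apiece) is incubated with compound 15 min, then with 50 ng nickel and 50 ng streptavidin beads for 90 min before AlphaScreen detection.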
# ClpP mod: qHTS Assay for Activators of ClpP. AID 651965, 2013. Potency, µM (doses to about 57.5 µM), for inactives: at the highest dose activity change, negative = active. 340,000 tested, 1.9% active. purified B. subtilis ClpP, FRET peptide cleavage, 20 min; active = well fitted falling curve with a large enough effect; inconclusive = small, poorly fitted or top-dose-only effect; inactive = no such curve, though single readings can be large or run the other way; note: potency is the fitted concentration of half-maximal effect; the source files actives as falling curves though it sought activators and does not explain the sign; nearly all actives have a fitted effect of over 65% in size
# Target sequence (P80244 whole entry, looked up): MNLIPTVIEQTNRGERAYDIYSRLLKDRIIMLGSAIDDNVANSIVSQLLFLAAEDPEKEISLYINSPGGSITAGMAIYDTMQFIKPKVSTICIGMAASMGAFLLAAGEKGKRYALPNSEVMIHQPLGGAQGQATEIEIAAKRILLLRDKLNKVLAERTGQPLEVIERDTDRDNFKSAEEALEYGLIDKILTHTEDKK
#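 Buffer: 100 mM Tris/HCl pH8, 100 mM KCl, 0.05% low protease BSA, 2.5% glycerol, 0.01% Tween-20. ClpP 10 microg/mL final; 20 min RT; delta FRET normalized to ADEP and DMSO controls.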
# The depositor's hits bear a star; ? = inconclusive; · = no result given; [ ] = remark or other dose. Unless noted, calls come from the whole dose curve; as a rule, active = well fitted curve in the direction sought with a large enough effect; inconclusive = small, poorly fitted or top-dose-only effect, or another doubt; inactive = no such curve, though single readings can be large; an effect the other way counts as inactive or inconclusive.
SMILES,Integrin act MD,N370S GC,Anesthetic bind,GRP78 ERSR act,CBFb RUNX1 block,ClpP mod
O=C(Cn1c(=O)sc2ccccc21)NCc1ccccn1,22%,-1%,-7%,1%,7%,-2%
COc1cccc(-c2cc3nc(-c4ccccc4)cc(N4CCC5(CC4)OCCO5)n3n2)c1,6%,17%,130%,1%,?,16µM*
Cc1ccc(Nc2nc(-c3ccc(S(=O)(=O)N4CCOCC4)cc3)cs2)cc1Cl,-21%,-10%,-15%,-10%,-7%,16µM*
COc1ccc2[nH]c(=O)c(CN(CC3CCCO3)C(=O)Nc3ccc(F)cc3)cc2c1 (stereo not drawn),-16%,5%,-2%,-1%,6%,16µM*
CCOc1cc2[nH]c(=O)n(CCCCC(=O)N3CCCCCC3)c(=O)c2cc1OCC,-25%,6%,-5%,-2%,-4%,13µM*
COc1ccccc1C(=O)Oc1ccc(C(C)(C)C)cc1,20%,-27%,?,-5%,18%,1%
Cc1cc(C)n2ncc(C(=O)NCCc3ccccc3)c2n1,3%,?,-13%,0%,-1%,28µM*
COC(=O)c1sccc1-c1ccc(/C=N/OC(=O)c2ccccc2)o1,12%,-3%,?,11%,3%,32µM*
COc1ccc(-c2nc(C#N)c(NCc3cccnc3)o2)cc1OC,-25%[7.66 µM],-8%,-8%,-2%,-2%,28µM*
Cc1cc(C)cc(CN2CCOc3ccc(CN4CCC(O)(c5cccnc5)CC4)cc3C2)c1,·,·,·,-4%,·,·
COc1ccc(CCNC(=O)c2ccc3c(c2)c(C)c(C)n3Cc2ccccc2)c(OC)c1OC,·,·,45%,1%,·,?
COc1cccc(N(CC(=O)NCCN2CCOCC2)S(=O)(=O)c2ccccc2)c1,29%,-2%,·,-6%,·,18µM*
CCN(CC(=O)NCc1cccs1)C(=O)c1ccc(S(=O)(=O)N(C)C)cc1,3%,0%,-5%,-2%,-2%,·
O=[N+]([O-])c1ccc(C(=S)N2CCN(c3ccc(F)cc3)CC2)cc1,-47%,-2%,-14%,-4%,?,·
COc1cc(OC)c(OC)cc1CN1CCOc2ccc(CN3CCN(C(C)=O)CC3)cc2C1,·,·,·,-5%,·,·
O=C(NCc1cccnc1)c1nn(-c2ccc(F)cc2)nc1CO,·,·,9%,1%,·,25µM*
Cc1cc(-c2ccnc(-n3ncc(C(=O)NCCc4cccnc4)c3C)n2)c(C)s1,·,·,·,0%,·,·
CCOC(=O)c1ccc2[nH]c(C)cc(=O)c2c1,30%,0%,-9%,6%,-5%,3.5µM*
O=C(/C=C/c1ccccc1)c1ccc(O)cc1O,·,4%,-7%,?,13%,·
CCCC(=O)OCC(=O)NCc1ccc(Cl)cc1,6%,1%,-2%,-3%,12%,·
CCOC(=O)c1ccc(NC(=O)c2ccc3c(c2)c(C)c(C)n3Cc2ccc(F)cc2)cc1,·,·,14%,-2%,·,18µM*
CC(C)N(CC#CC(O)(c1ccccc1)c1ccccc1)C(C)C,-21%,-1%,-2%,-2%,-5%,32µM*
COC(=O)c1[nH]c2ccccc2c1NC(=O)C(C)N1CC(C)OC(C)C1 (stereo not drawn),7%,9%,-14%,-2%,5%,·
CC(C)N(CCO)Cc1nc(N2CCOCC2)c2cc(Cl)ccc2n1,·,·,·,-1%,·,·
